This note sets out measurements from PubChem BioAssay (NCATS).

Assay [1] addresses N-terminal Xaa-Pro-Lys N-methyltransferase 1 (Homo sapiens) (UniProt Q9BV86). The experiment in a line: qHTS Assay for Inhibitors of N-terminal methyltransferase 1 (NTMT1): LOPAC validation of the NTMT1 SAHH-coupled ThioGlo3 Assay (AID 1347143).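 Also: SAH from peptide methylation measured as thiol fluorescence via SAHH coupling and ThioGlo3; nearly all actives have a fitted effect of over 70% in size.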 The following applies: recombinant NTMT1, SAHH-coupled ThioGlo3 fluorescence; series mostly up to 114 µM. From the text:
Assay Submitter (PI): Rong Huang Ph.D, Purdue University, West Lafayette, IN 47907 The N-terminal methytransferase 1 is the first methyltransferase that methylates protein alpha-N-amines and plays an important role in regulating cell mitosis, chromatin interactions and DNA repair. It is observed to be over-expressed in various cancer patient tissues like malignant melanoma and colorectal cancer tissues. Knockdown of NTMT1 in cancer cells causes cell mitotic defects and enhances sensitivity to DNA damaging chemotherapeutics. […] These critical cellular processes in which NTMT1 is implicated, coupled with emerging links to cellular dysfunction, strengthen the inference that NTMT1 is a compelling novel anticancer target. Progress have been made in understanding the molecular properties of NTMT1 and the biological consequences of protein alpha-N-terminal methylation, but there are no specific small molecule probes available for NTMT1 to fully characterize its MTase activity. To address this unmet need, a panel of assay is created and established to enable quantitative high-throughput screening (qHTS) for novel, potent, and selective small molecule NTMT1 inhibitors. Two orthogonal qHTS that use different reagents (ThioGlo vs. MTaseGlo) are developed for primary robotic screening against the NCATS chemical library of more than 400,000 small molecules. Identified inhibitors are reacquired, validated, and further characterized. […] A pilot screen against the LOPAC library of 1280 compounds is carried out to assess performance of the optimized qHTS in 1536-well plate format. Early Translation Branch (ETB) National Center for Advancing Translational Sciences (NCATS) National Institute of Health (NIH)
Materials: NTMT1 enzyme, substrate SPKRIA, control peptide RCC1-6 is provided by the Huang laboratory. ThioGlo3 Assay: In brief, 125nM NTMT1 enzyme was dispensed into a 1536-well assay plate with Aurora Discovery BioRAPTR Flying Reagent Dispenser (FRD, Beckton-Dickenson). Compounds (at various concentration) or 1uM RCC1-6 (SPKRIA) control were transferred to the assay plate using the Kalypsys 1536-pintool apparatus. After 1 min of room temperature incubation, 1uL of substrate (100uM SAM, 10uM SAHH, 15uM ThioGlo3) was added to the wells bringing the final assay volume to 4uL. Initial (background) fluorescence readout (EX: 340nm, EM: 450nm) was then detected using the PerkinElmer ViewLux microplate imager and a final fluorescence readout was taken after 30 min of room temperature incubation. The data was normalized to the background fluorescence.
A general note: Quantitative high-throughput screening tests each substance at several concentrations.

Assay [2] can be described thus: qHTS of pediatric cancer cell lines to identify multiple opportunities for drug repurposing: Confirmatory screen for U-2 OS cells (AID 1347122). Also: nearly all actives have a fitted effect of over 65% in size. Also: potency is read from the fitted curve at half-maximal effect. The following applies: U-2 OS osteosarcoma cell viability; series mostly up to 45.9 µM. In a few lines: (§1)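 Viability after 48 h compound treatment at 37C, 500-1,000 cells/well, read as ATP luminescence with CellTiter-Glo. Primary screens used 11-point (MIPE, 0.78 nM-46 µM) or 8-point (NPC, 0.59 nM-46 µM) final concentrations; follow-up screens used 11-point dilutions.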

The nature of assay [3]: qHTS of pediatric cancer cell lines to identify multiple opportunities for drug repurposing: Confirmatory screen for Rh41 cells (AID 1347123).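 Also: 48 h compound exposure; nearly all actives have a fitted effect of over 60% in size.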 Also: potency is read from the fitted curve at half-maximal effect. Conditions: Rh41 rhabdomyosarcoma cells, viability/cytotoxicity qHTS; series mostly up to 45.9 µM. A digest of the protocol:
as §1

Assay [4] in a line: qHTS of pediatric cancer cell lines to identify multiple opportunities for drug repurposing: Confirmatory screen for Rh18 cells (AID 1347125). Also: nearly all actives have a fitted effect of over 55% in size. Also: potency is read from the fitted curve at half-maximal effect. The following applies: Rh18 rhabdomyosarcoma cells, viability; series mostly up to 45.9 µM. A digest of the protocol: as §1
Assay [5] can be described thus: qHTS of pediatric cancer cell lines to identify multiple opportunities for drug repurposing: Confirmatory screen for OHS-50 cells (AID 1347128).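 Also: compound exposure lasted 48 h at 37 degrees C; nearly all actives have a fitted effect of over 55% in size.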 Also: potency is read from the fitted curve at half-maximal effect. Conditions: OHS-50 osteosarcoma cells viability; series mostly up to 45.9 µM. A digest of the protocol: as §1
Assay [6] is described as follows: qHTS of pediatric cancer cell lines to identify multiple opportunities for drug repurposing: Confirmatory screen for SK-N-SH cells (AID 1347129).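 Also: cells exposed to compound for 48 h before viability read; nearly all actives have a fitted effect of over 60% in size.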 Also: potency is read from the fitted curve at half-maximal effect. The following applies: SK-N-SH neuroblastoma cell viability; series mostly up to 46.1 µM. A digest of the protocol:
as §1

The nature of assay [7]: qHTS of pediatric cancer cell lines to identify multiple opportunities for drug repurposing: Confirmatory screen for Saos-2 cells (AID 1347127). Also: nearly all actives have a fitted effect of over 60% in size. Also: potency is read from the fitted curve at half-maximal effect. Conditions: Saos-2 osteosarcoma cell viability; series mostly up to 45.9 µM. In a few lines:
as §1

A short description of assay [8]: qHTS of pediatric cancer cell lines to identify multiple opportunities for drug repurposing: Confirmatory screen for RD cells (AID 1347124).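 Also: cells exposed to compound for 48 h before viability readout; nearly all actives have a fitted effect of over 65% in size.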 Also: potency is read from the fitted curve at half-maximal effect. Conditions: RD rhabdomyosarcoma cell viability; series mostly up to 45.9 µM. In a few lines:
as §1

Assay [9] can be described thus: qHTS of pediatric cancer cell lines to identify multiple opportunities for drug repurposing: Confirmatory screen for Rh30 cells (AID 1347126). Also: nearly all actives have a fitted effect of over 55% in size. Also: potency is read from the fitted curve at half-maximal effect. Conditions: Rh30 rhabdomyosarcoma cell viability; series mostly up to 45.9 µM. A digest of the protocol: as §1
For the next assay, the target named is Furin (Homo sapiens) (UniProt P09958). Description: Furin counterscreen qHTS for Zika virus inhibitors (AID 1347149).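 Also: purified recombinant full-length human furin enzyme at 5 nM; fluorescence gain from furin cutting a BOC-RVRR-AMC peptide substrate over 15 min; top concentration of the series differs between compounds; nearly all actives have a fitted effect of over 70% in size.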 Conditions: furin enzymatic counterscreen, fluorogenic substrate; series mostly up to 57.5 µM. In a few lines: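 Fluorogenic cleavage of BOC-RVRR-AMC (2 microM final, Km ~15 µM) was monitored (ex 340, em 450 nm) at 37C after 15 min RT preincubation of 5 nM furin with compounds in HEPES pH 7.0 buffer with CaCl2 and Triton X-100. Percent inhibition was fitted to a 4-parameter Hill curve.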
Chain of Furin (Homo sapiens) (P09958 whole entry, looked up): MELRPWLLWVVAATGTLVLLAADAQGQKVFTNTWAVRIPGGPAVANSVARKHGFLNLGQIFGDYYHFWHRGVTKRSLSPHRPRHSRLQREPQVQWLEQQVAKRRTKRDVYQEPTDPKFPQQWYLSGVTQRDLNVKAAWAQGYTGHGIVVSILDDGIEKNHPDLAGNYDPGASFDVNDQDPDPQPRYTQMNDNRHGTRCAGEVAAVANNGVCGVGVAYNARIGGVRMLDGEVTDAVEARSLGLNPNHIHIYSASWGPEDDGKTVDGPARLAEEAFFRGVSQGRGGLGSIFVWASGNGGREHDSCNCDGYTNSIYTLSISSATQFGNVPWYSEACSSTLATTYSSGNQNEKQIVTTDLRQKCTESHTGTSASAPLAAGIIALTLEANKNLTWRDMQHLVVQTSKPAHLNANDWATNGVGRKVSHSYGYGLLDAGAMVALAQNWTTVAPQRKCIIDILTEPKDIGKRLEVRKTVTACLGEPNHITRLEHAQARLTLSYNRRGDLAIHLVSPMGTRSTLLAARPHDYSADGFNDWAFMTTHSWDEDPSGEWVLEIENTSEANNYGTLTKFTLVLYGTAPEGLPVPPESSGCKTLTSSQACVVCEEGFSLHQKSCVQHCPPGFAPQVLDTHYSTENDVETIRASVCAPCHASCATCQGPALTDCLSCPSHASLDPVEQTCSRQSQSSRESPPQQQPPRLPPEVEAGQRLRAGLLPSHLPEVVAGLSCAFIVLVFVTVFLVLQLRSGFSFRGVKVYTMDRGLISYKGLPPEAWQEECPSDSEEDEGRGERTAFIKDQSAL
In general terms: A counterscreen serves to expose hits that act by an unwanted route or on another target.

Records with an inconclusive call do not appear. Calls of active or inactive are those of the source. Calls follow the shape of the dose curve; as a rule, active = well fitted curve in the direction sought with a large enough effect; inconclusive = small, poorly fitted or top-dose-only effect, or another doubt; inactive = no such curve, though single readings can be large; an effect the other way counts as inactive or inconclusive.

Chain of N-terminal Xaa-Pro-Lys N-methyltransferase 1 (Homo sapiens) (Q9BV86 whole entry, looked up): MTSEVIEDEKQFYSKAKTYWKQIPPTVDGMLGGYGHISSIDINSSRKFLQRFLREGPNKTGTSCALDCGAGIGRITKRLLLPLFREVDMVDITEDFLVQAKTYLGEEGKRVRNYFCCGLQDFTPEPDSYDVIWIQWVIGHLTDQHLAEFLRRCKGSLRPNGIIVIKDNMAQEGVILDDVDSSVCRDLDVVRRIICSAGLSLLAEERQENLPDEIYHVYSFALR

On to `O=C(O)c1nn(Cc2ccc(Cl)cc2Cl)c2ccccc12`, for which, in [1], the result was inactive.

With `CC1Sc2c(C(=O)O)c(=O)c3cc(F)c(N4CCNCC4)cc3n21` (stereo not given), the Potency entry in assay [2], in assay [3], in assay [4], in [5] and in assay [6] was “inactive” throughout.

On to `COc1ccc(C(=O)N2CCCC2=O)cc1`, for which the Potency entry in [2], in assay [3], in assay [7] and in assay [6] was “inactive” in each case. In addition, the outcome in [1] was inactive.

Take `COc1ccc2c(C(=O)c3ccc(Cl)cc3)c(C)n(CC(=O)O)c2c1`: the Potency entry in assay [2], in assay [3], in assay [8], in assay [4], in assay [7] and in [5] was “inactive” each time. The Potency result in assay [6] was “inactive”.

Turning to `ClC1=C(Cl)C2(Cl)C(CBr)CC1(Cl)C2(Cl)Cl` (stereo not given), the Potency entry in assay [3], in [8], in assay [4], in assay [9], in assay [7] and in assay [5] was “inactive” throughout. Also, in assay [6], the Potency entry was “inactive”.

In the case of `NC(=O)CN1CCCC1=O`, the result in assay [1] was inactive.

Regarding `CC[n+]1c(-c2ccccc2)c2cc(N)ccc2c2ccc(N)cc21`, the Potency in [3] was 1.65 µM (active); in [8], 14.7 µM (active); in assay [4], 4.14 µM (active); in [9], 2.61 µM (active); in assay [7], 16.5 µM (active); in assay [5], 1.17 µM (active). Also, in [6], the Potency entry was “inactive”.

Consider `O=C(O)Cc1ccccc1`, for which the Potency entry in [2], in assay [3] and in [6] was “inactive” throughout.

Turning to `CCCCCCCCC(=O)NCc1ccc(O)c(OC)c1`, the Potency result in [2], in assay [3], in assay [8], in assay [4], in assay [9] and in assay [7] was “inactive” each time. The Potency result in assay [5] and in assay [6] was “inactive” throughout.

Turning to `C[C@@H]1C[C@@H]([C@H](O)CC2CC(=O)NC(=O)C2)C(=O)[C@@H](C)C1`, the Potency in assay [2] was 3.29 µM (active); in assay [8], 2.61 µM (active); in assay [9], 0.737 µM (active); in [5], 0.928 µM (active).

For the compound `CN1[C@@H]2CC[C@H]1CC(OC(=O)c1cc(Cl)cc(Cl)c1)C2` (stereo not given in full), the Potency entry in assay [2], in assay [4], in [9], in assay [7] and in assay [5] was “inactive” in each case.

Regarding `CCCCCCCCCCCC[N+](C)(C)CCOc1ccccc1`, the Potency is 13.1 µM (active) in assay [2]; 7.37 µM (active) in [3]; 18.5 µM (active) in assay [8]; 20.8 µM (active) in assay [4]; 16.5 µM (active) in assay [9]; 14.7 µM (active) in [7]. Moreover, the figures for the Potency in [5] and in [6] were 20.8 µM (active) and 20.9 µM (active), respectively.

With `CN(C)C(=S)SSC(=S)N(C)C`, the Potency in [2] was 3.69 µM (active); in [3], 0.233 µM (active); in [8], 16.5 µM (active); in assay [4], 0.585 µM (active); in [7], 10.4 µM (active); in assay [6], 11.8 µM (active).

For `C[C@@H]1O[C@@H](O[C@@H]2C=C3CC[C@@H]4[C@H](CC[C@]5(C)[C@@H](c6ccc(=O)oc6)CC[C@]45O)[C@@]3(C)CC2)[C@H](O)[C@H](O)[C@H]1O`, the Potency was 0.0033 µM (active) in assay [8], 6.57 µM (active) in assay [4], 0.185 µM (active) in [7] and 0.0264 µM (active) in assay [6].

On to `CC(C)=CCN1CC[C@@]2(C)c3cc(O)ccc3C[C@@H]1[C@@H]2C`, for which the outcome in the assay with Furin (Homo sapiens) was inactive.

For the compound `CCc1ccc(C2CCNCC2)cc1`, the Potency entry in assay [2], in [3], in assay [4], in [9], in assay [7] and in assay [5] was “inactive” in each case. Also, the Potency result in [6] is “inactive”.

In the case of `Oc1ccc([C@H]2CNCc3c2ccc(O)c3O)cc1O`, the call in the assay with Furin (Homo sapiens) was inactive.

With `Cc1ccc([N+](=O)[O-])[c]2c1[O][Hg]2`, the Potency in assay [2] is 9.27 µM (active); in assay [3], 0.233 µM (active); in assay [8] it was 0.827 µM (active); in assay [4], 5.22 µM (active); in assay [7], 1.04 µM (active); in assay [5], 2.61 µM (active). Also, the Potency in [6] is 3.72 µM (active).

Consider `COC(=O)C1=CCCN(C)C1`, for which the Potency entry in assay [2], in assay [3], in assay [8], in assay [4], in [9] and in assay [5] was “inactive” in each case. In addition, the Potency result in [6] is “inactive”. Also, the result in [1] was inactive.
